In all, about 220,000 compounds went through this assay and about 800 (0.36%) were called active. The entries come from a sample that favours actives as a whole. Values without a mark were called inactive.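 Rule for the calls: active = inhibition above about 30% (limit read from the data); inactive = the rest.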
These compounds were tested against Eukaryotic translation initiation factor 4E (Mus musculus) + Eukaryotic translation initiation factor 4 gamma 1 (Homo sapiens) (UniProt P63073+Q04637) (assay: blockers of eIF4G binding by eIF4E – biochemical, uHTS, TR-FRET, eIF4GI fragment, primary screen (AID 782;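 note: 0% = full FRET control wells and 100% = background wells lacking eIF4GI fragment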)). Details: TR-FRET eIF4E-eIF4GI(517-606) binding, 2 h; at 21.7 µM; active compounds read high.
Sequence of Eukaryotic translation initiation factor 4E (Mus musculus) + Eukaryotic translation initiation factor 4 gamma 1 (Homo sapiens) (P63073 whole entry, looked up, the tested form may be a part): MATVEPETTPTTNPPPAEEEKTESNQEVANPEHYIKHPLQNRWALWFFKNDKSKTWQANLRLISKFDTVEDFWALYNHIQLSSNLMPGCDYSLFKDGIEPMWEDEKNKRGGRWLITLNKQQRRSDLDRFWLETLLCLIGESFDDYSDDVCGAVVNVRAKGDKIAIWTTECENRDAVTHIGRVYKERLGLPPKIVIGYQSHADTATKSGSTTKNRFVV
Sequence of Eukaryotic translation initiation factor 4E (Mus musculus) + Eukaryotic translation initiation factor 4 gamma 1 (Homo sapiens) (Q04637 whole entry, looked up, the tested form may be a part): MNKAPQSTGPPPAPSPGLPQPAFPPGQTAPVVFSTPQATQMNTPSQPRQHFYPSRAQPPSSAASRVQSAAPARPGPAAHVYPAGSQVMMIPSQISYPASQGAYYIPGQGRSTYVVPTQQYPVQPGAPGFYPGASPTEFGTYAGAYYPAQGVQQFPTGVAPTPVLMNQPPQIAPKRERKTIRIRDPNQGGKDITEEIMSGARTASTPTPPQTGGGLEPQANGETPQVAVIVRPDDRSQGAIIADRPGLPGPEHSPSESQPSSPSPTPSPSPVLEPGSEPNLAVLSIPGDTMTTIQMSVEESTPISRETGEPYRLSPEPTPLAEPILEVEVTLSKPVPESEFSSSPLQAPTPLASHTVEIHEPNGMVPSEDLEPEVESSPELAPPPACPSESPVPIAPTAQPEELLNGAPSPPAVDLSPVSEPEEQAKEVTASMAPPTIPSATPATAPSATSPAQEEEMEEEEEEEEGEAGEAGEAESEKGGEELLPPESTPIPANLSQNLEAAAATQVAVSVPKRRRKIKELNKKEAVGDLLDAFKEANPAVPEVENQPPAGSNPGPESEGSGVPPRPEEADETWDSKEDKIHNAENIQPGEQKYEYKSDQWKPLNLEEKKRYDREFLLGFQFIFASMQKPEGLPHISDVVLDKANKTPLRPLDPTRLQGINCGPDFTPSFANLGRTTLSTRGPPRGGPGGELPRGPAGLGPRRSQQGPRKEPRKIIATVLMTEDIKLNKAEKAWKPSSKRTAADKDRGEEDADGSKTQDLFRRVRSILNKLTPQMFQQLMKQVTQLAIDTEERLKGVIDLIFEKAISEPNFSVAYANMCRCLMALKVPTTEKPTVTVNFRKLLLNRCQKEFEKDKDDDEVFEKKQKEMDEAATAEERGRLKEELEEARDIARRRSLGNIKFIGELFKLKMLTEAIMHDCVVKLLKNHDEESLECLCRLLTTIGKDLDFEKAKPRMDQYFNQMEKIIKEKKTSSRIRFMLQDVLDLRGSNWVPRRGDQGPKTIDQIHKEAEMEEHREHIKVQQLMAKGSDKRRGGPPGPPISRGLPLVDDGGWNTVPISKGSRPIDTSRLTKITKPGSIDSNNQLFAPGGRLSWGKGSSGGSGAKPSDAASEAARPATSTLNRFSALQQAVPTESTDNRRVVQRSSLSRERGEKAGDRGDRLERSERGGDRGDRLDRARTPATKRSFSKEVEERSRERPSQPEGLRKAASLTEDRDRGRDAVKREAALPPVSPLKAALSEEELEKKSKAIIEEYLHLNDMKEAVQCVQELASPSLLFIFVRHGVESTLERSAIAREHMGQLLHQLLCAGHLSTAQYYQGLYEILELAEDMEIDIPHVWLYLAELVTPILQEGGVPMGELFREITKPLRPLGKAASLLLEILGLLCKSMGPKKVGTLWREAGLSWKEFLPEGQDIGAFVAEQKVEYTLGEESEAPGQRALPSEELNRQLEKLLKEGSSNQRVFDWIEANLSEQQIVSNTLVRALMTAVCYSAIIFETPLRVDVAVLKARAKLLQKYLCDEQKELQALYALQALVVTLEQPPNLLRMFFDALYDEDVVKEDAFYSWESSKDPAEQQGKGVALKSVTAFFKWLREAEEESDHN

Compared with CCCCOc1ccc(C(=O)NCC(=O)OCC(=O)N2CCN(S(=O)(=O)c3ccc(C)cc3C)CC2)cc1, COc1ccc(NC(=O)COc2ccc(C(=O)OCC(=O)N(C)C3CCS(=O)(=O)C3)cc2OC)cc1 (stereo not given) is lower in inhibition: 11.8% for the first, -0.66% for the second.

Going from O=C(Cc1c[nH]c2ccccc12)OCCOC(=O)Cc1c[nH]c2ccccc12 to CCCCn1c(O)c(N=NC(=O)Cn2c(C(F)(F)F)nc3ccccc32)c2ccccc21, the inhibition rises from 0.18% to 16%.

First: CC1CCN(CC(=O)c2c[nH]c3ccccc23)CC1
Second: Cc1c(-c2cccc(Cl)c2)nc2ccccc2c1C(=O)OCC(=O)N(C)C1CCS(=O)(=O)C1 (stereo not given)
The inhibition of the first is lower: -20.8% for the first, 2.67% for the second.

First: CCOC(=O)CCCNC(=O)COC(=O)c1cc(Br)c(Br)s1
Second: COc1ccccc1OCC(=O)O/N=C(\N)c1ccccn1
The inhibition of the first is lower: -0.44% for the first, 4.41% for the second.

Compared with CCCn1nc(NS(=O)(=O)c2ccccc2)c2cc3cc(C)ccc3nc21, N#CCCCn1c(O)c(N=NC(=O)C(O)c2ccccc2)c2ccccc21 (stereo not given) is higher in inhibition: 0.92% for the first, 1.55% for the second.

Going from CC1(C)C(c2cccs2)=[N+]([O-])C2(CCCCC2=O)N1O (stereo not given) to Cc1ccc(NC(=S)NC2CCCC2)cc1, the inhibition rises from -4.23% to 1.43%.

Compared with O=C(NNC(=S)NC(=O)c1cn(-c2ccccc2)nc1-c1ccccc1)c1ccncc1, S=C(NCCc1ccccc1)N1CCn2cccc2C1c1ccncc1 (stereo not given) is lower in inhibition: 0.17% for the first, -2.42% for the second.

First: Cc1ccc(N(C(=O)C(F)(F)F)C(C(=O)NC2CCCCC2)c2ccncc2)cc1C (stereo not given)
Second: COc1ccc(-c2ccc(OC(=O)NC3CCS(=O)(=O)C3)cc2)cc1 (stereo not given)
The inhibition of the first is higher: 4.58% for the first, 2.9% for the second.

In the case of O=C(OCC(=O)c1c[nH]c2ccccc12)c1cccc(O)c1, the inhibition is reported as 49.4% (active).
With COC(=O)Cn1c(O)c(N=NC(=O)OC)c2ccccc21 the inhibition was 94.3% (active).
In the case of CN(C(=O)COC(=O)c1cc(-c2ccco2)nc2ccccc12)C1CCS(=O)(=O)C1 (stereo not given), the inhibition is reported as 42.4% (active).
For COc1ccc(NC(=S)NC2CCS(=O)(=O)C2)cc1 (stereo not given), the inhibition was 49.7% (active).
